Test results published in PubChem BioAssay (NCATS).
Calls of active or inactive are those of the source. Calls follow the shape of the dose curve; as a rule, active = well fitted curve in the direction sought with a large enough effect; inconclusive = small, poorly fitted or top-dose-only effect, or effect the other way, or another doubt; inactive = no such curve, though single readings can be large or run the other way.

Assay: Inducers of the Endoplasmic Reticulum Stress Response (ERSR) in human glioma: Validation (AID 504836)
Conditions: human glioma cells, ER stress response reporter; series mostly up to 38.3 µM
How it was run: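 Stably transfected U87-MG glioma cells carrying a GRP78-based luciferase sensor; 16 h compound incubation. Luminescence end-point read 10 min after Bright-Glo addition at room temperature.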

| SMILES | outcome |
| --- | --- |
| Nc1nc2c(ncn2COCCO)c(=O)[nH]1 | inactive |
| O=C(O)COCCN1CCN(C(c2ccccc2)c2ccc(Cl)cc2)CC1 (centres undefined) | inactive |
| Nc1nnc(-c2cccc(Cl)c2Cl)c(N)n1 | inactive |
| Cc1ccccc1C(OCCN(C)C)c1ccccc1 (centres undefined) | inactive |
| Clc1ccc(C(c2ccccc2Cl)C(Cl)Cl)cc1 (centres undefined) | inactive |
| O=C(CCCN1CCC(O)(c2ccc(Cl)cc2)CC1)c1ccc(F)cc1 | inactive |
| CN(C)[C@@H]1C(=O)C(C(N)=O)=C(O)[C@@]2(O)C(=O)C3=C(O)c4c(O)ccc(Cl)c4[C@@H](O)[C@H]3C[C@@H]12 | inactive |
| CCCNCC(O)COc1ccccc1C(=O)CCc1ccccc1 (centres undefined) | inactive |
| C[C@](N)(Cc1ccc(O)c(O)c1)C(=O)O | inactive |
| O=C(c1ccccc1)c1ccc2n1CCC2C(=O)O (centres undefined) | inactive |
| CN(C)CC/C=C1\c2ccccc2COc2ccccc21 | inactive |
| CCOC(=O)c1ncn2c1CN(C)C(=O)c1cc(F)ccc1-2 | inactive |
| CN(C)CCC=C1c2ccccc2C=Cc2ccccc21 | inactive |
| CN1CCC(=C2c3ccccc3C=Cc3ccccc32)CC1 | inactive |
| CN[C@H]1CC[C@@H](c2ccc(Cl)c(Cl)c2)c2ccccc21 | inactive |
| OCCN(CCO)c1nc(N2CCCCC2)c2nc(N(CCO)CCO)nc(N3CCCCC3)c2n1 | inactive |
| CC(=O)CCCCn1c(=O)c2c(ncn2C)n(C)c1=O | inactive |
| NS(=O)(=O)c1cc2c(cc1Cl)NC=NS2(=O)=O | inactive |
| CC(=O)O[C@]1(C(C)=O)CC[C@H]2[C@@H]3C=C(Cl)C4=CC(=O)[C@@H]5C[C@@H]5[C@]4(C)[C@H]3CC[C@@]21C | inactive |
